Screens from PubChem BioAssay.
SARS PLP yeast: inhibitors of SARS-CoV papain-like protease in yeast; Potency, µM (titrated, usually from 32.9 µM), for inactives: top-dose activity, positive = growth rescue, actives largely listed as activators; actives 0.19% (n = 330,000); S. cerevisiae expressing SARS-CoV PLpro, growth rescue; calls by dose curve; further: 0% is about no effect; nearly all actives have a fitted effect of over 55% in size
AmpC no deterg: AmpC beta-lactamase inhibition without detergent. Potency, µM (highest dose often 57.1 µM), without a hit: top-dose activity change, negative = inhibition, hits mostly inhibitors. AID 485341. actives 0.52% (n = 330,000). AmpC nitrocefin hydrolysis, absorbance 480 nm, 0.0001% Triton;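 further: plate controls were no compound for no effect and no enzyme for full effect; nearly all actives have a fitted effect of over 20% in size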
Target sequence (P00811 whole entry, looked up): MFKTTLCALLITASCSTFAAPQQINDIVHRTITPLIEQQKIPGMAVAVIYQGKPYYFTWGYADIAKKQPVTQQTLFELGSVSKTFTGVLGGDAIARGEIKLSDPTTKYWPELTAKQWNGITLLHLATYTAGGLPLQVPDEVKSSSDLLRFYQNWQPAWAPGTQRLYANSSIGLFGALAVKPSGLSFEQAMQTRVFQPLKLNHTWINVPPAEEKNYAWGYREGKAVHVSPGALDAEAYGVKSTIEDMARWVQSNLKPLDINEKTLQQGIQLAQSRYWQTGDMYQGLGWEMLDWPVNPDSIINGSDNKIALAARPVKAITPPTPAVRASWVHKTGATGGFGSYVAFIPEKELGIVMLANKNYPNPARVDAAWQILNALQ
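AmpC (5.3 nM in the dispensed reagent) in 20 mM phosphate pH 7.0 with 0.01% (detergent screen) or 0.0001% Triton X-100 was preincubated with compounds for 15 min at room temperature. Nitrocefin was then added from an 800 uM solution, and hydrolysis was followed at 480 nm.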
Pf growth 48h: inhibits P. falciparum growth in the first generation, 48 h. actives 5.9% (n = 310,000). Potency, µM (highest dose often 28.7 µM), without a hit: top-dose activity change, negative = inhibition, usual class: inhibitors. P. falciparum luciferase growth in erythrocytes, 48 h. AID 504832; further: on the % scale 0 is the no-effect control and ±100 the full control effect
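First compound was added to culture medium, then infected red cells at 0.1% parasitemia and 2% hematocrit (final). After incubation at 37 C under 5% CO2, luciferase detection reagent was dispensed and light output recorded.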
AmpC inh detg: inhibitors of E. coli AmpC beta-lactamase with detergent. P00811. AmpC hydrolysis of nitrocefin, absorbance 480 nm, 0.01% Triton. Potency, µM (top dose mostly 114 µM), inactives show at the top dose activity change, negative = inhibition, actives largely listed as inhibitors. actives 0.041% (n = 370,000). AID 485294;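 further: 0% = no-compound wells and -100% = no-enzyme wells; nearly all actives have a fitted effect of over 25% in size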
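20 mM phosphate pH 7.0 + 0.01% (detergent screen) or 0.0001% Triton X-100; 5.3 nM AmpC reagent; cpd preinc 15 min RT; nitrocefin (800 uM stock) to start; A480 q20 s × 4 min; Activity was normalised to no-enzyme and no-compound control wells.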
Sm TGR block: inhibitors of Schistosoma mansoni thioredoxin glutathione reductase; Q962Y6; purified TGR, DTNB reduction, TNB absorbance 405 nm; Potency, µM (doses to about 114 µM), for the others: at the top dose activity change, negative = inhibition, hits mostly inhibitors; actives 3% (n = 360,000); AID 485364; further: on the % scale 0 is the no-effect control and ±100 the full control effect; nearly all actives have a fitted effect of over 60% in size
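TGR 20 nM + NADPH 100 uM (dispensed conc.), cpd preinc 15 min RT; start with NADPH (500 uM addition) then DTNB (15 mM addition). Kinetic TNB absorbance, 405 nm filter. Four-parameter Hill fit across titration.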
Pf growth 96h: P. falciparum growth inhibition at 96 hour, primary screen for plastid delayed-death inhibitors. P. falciparum luciferase reporter growth, 96 h. Potency, µM (doses to about 28.7 µM), for the others: top-dose activity change, negative = inhibition, actives largely listed as inhibitors. actives 6.9% (n = 320,000); further: on the % scale 0 is the no-effect control and ±100 the full control effect
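96 h incubation, 37 C, 5% CO2, of luciferase-reporter P. falciparum-infected RBCs (2% hematocrit, 0.05% parasitemia final) with test compounds; endpoint luminescence.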
The depositor's hits bear a star; ? = inconclusive; . = no result given; ! = a repeat was not active; [ ] = remark or other dose. Most compounds without a hit are left out; they make up all but 12% or so of the library. Unless noted, the call rests on the fitted dose curve; in most records, active means well fitted curve in the direction sought with a large enough effect; inconclusive means small, poorly fitted or top-dose-only effect, or another doubt; inactive means no such curve, though single readings can be large; an effect the other way counts as inactive or inconclusive. Potency means the concentration at half of the fitted maximal effect.

SMILES	SARS PLP yeast	AmpC no deterg	Pf growth 48h	AmpC inh detg	Sm TGR block	Pf growth 96h
CC/C(=N/Nc1ccccc1)c1cnnc(-c2ccccc2)n1	-21%	-17%	0.13µM*	-9%	-15%	0.1µM*
O=C(NC(=S)NC1CCS(=O)(=O)C1)c1ccccc1 (centres undefined)	0%	-6%	-2%	6%	2%	?
COc1ccc(NC(=O)Cn2cc(C(=O)c3ccc(C)c(C)c3)c(=O)c3cc(OC)ccc32)cc1	.	.	.	1%	1%	.
COc1ccc(-c2nc3scc(CCNS(=O)(=O)c4ccc5c(c4)OCCO5)n3n2)cc1	.	.	.	1%	2%	.
CC(C)OC(=O)/C(=C\C=C\c1ccccc1)NC(=O)c1ccccc1	?	-4%	12µM*	3%	22%	10%
O=C(c1ccccc1)c1ccc2nc(N3CCN(C(=O)c4ccco4)CC3)c3nncn3c2c1	-1%	10%	.	-8%	45µM*	3.3µM*
O=S(=O)(c1ccccc1)N1CCN(C(=S)NCc2ccccc2)CC1	-1%	-40%	2.6µM*	-13%	-1%	2.1µM*
CN(C)C(=O)C(=O)c1c(-c2ccccc2)cc2ccccn12	2%	-2%	-3%	0%	-2%	9%
CN1C2CCC1CC(NC(=O)CSCc1ccc(Cl)cc1Cl)C2 (centres undefined)	1%	10%	?	-4%	-7%	13µM*
CCCN(CC(=O)Nc1ccccc1C)C(=O)Cc1cccs1	0%	-16%	?	2%	-4%	?
CCC1CN(C(=O)Nc2cccc3c2CCCC3)c2cc(Cl)ccc2O1 (centres undefined)	.	.	.	-8%	-5%	.
COc1ccc(NC(=O)c2cc(C3CC3)nc3c2c(C)nn3-c2ccc(C)cc2)cc1OC	.	.	.	18%	8%	.
CCc1ccc(Oc2c(C(F)(F)F)oc3c(CN4CCCC(C)C4)c(O)ccc3c2=O)cc1 (centres undefined)	.	.	.	26%	5%	.
Cc1ccc(-c2c[n+](CC(=O)Nc3nc(-c4ccccc4)cs3)c3n2CCC3)cc1	3%	74%	?	3%	-6%	?
O=C(c1ccco1)N1CCN(S(=O)(=O)Cc2ccccc2Cl)CC1	0%	-9%[2.29 µM]	17%	-11%	32µM*	?
COc1cccc(CC(NC(C)=O)C(=O)NC2CCN(c3c(Cc4ccccc4)c(C)nc4ncnn34)CC2)c1OC (centres undefined)	13%	212%	5.9µM*	-3%	-10%	?
COc1cc(CC(NC(C)=O)C(=O)NC2CCN(c3nc(OC)nc(OC)n3)CC2)cc(OC)c1 (centres undefined)	1%	-6%	13µM*	-6%	-15%	5.2µM*
CC(C)c1ccc(NC(=O)c2cnc3sc(N4CCCC4)nn3c2=O)cc1	.	.	.	11%	25%	.
Cc1ccc(NC(=O)C2COc3ccccc3O2)cc1S(=O)(=O)N1CCCCC1 (centres undefined)	-2%	-52%	9.3µM*	9%	-2%	?
CCOc1ccc(C(c2c(O)cc(C)n(Cc3ccco3)c2=O)N2CCCCC2)cc1 (centres undefined)	.	.	.	2%	7.1µM*	.
CCCCOC(=O)C(C)Oc1ccc(=O)n(-c2ccccc2)n1 (centres undefined)	7%	10%	.	-12%	-2%	?
CCC(C)c1ccc(NC(=S)NC(C)C2CCCO2)cc1 (centres undefined)	1%	-20%	68%	-6%	1%	?
Cc1cccc(NC(=O)CSc2ncc3c(n2)-c2ccccc2N(Cc2ccc(F)cc2)S3(=O)=O)c1C	.	.	.	-5%	1%	.
C=CCn1cc(C(=O)NCCN(CC)CC)c(=O)c2cc(S(=O)(=O)N3CCCCCC3)ccc21	0%	54%	10µM*	5%	5%	8.3µM*
COc1ccccc1N1CSC2=C(C#N)C(c3ccc(SC)cc3)CC(=O)N2C1 (centres undefined)	5%	-53%	.	?	?	-4%
SMILES	SARS PLP yeast	AmpC no deterg	Pf growth 48h	AmpC inh detg	Sm TGR block	Pf growth 96h
COc1cc(OC)c(NC(=O)N2CCc3c([nH]c4ccccc34)C2c2ccccc2F)cc1Cl (centres undefined)	.	.	.	26%	13%	.
Cc1cccc(C)c1NC(=O)C1CCCN(CCCc2ccccc2)C1 (centres undefined)	0%	-1%	-25%	-14%	-3%	.
Cc1ccccc1-n1ncc2c1CC(C)(C)CC2NC(=O)C1=CC(=O)CC(C)(C)O1 (centres undefined)	-3%	120%	?	-9%	-25%	9.3µM*
S=c1nc(-c2csc3c2CCCC3)[nH][nH]1	0%	-50%	0%	1%	35µM*	54%
Cc1nn(CCCC(=O)NCc2cccc(F)c2)c(=O)c2nn(-c3ccccc3)c(C)c12	.	.	.	15%	0%	.
Cc1ccc(-n2ncc(C(=O)NC3CCCC3)c2C2CCN(C(=O)OC(C)(C)C)CC2)c(C)c1	.	.	.	14%	1%	.
O=C(CSc1nnc(Cc2cccs2)n1Cc1ccco1)Nc1ccc(Br)cc1	-6%	-28%	?	-10%	20µM*	.
COC(=O)c1cc(OC)c(OC)c(OC)c1NC(=O)c1cc(=O)n(C)c(=O)n1C	.	.	.	0%	-10%	.
COc1ccc(OC)c(NC(=S)N2CCN(Cc3ccccc3)CC2)c1	2%	26%	-1%	2%	3%	18%
CC(Oc1ccc2c(-c3ccccc3)cc(=O)oc2c1)C(=O)NCC1CCC(C(=O)O)CC1 (centres undefined)	6%	-33%	5.2µM*!	?	1%	3.3µM*
Cc1ccccc1NC(=O)N(C(C)C)C(C)C	5%	-18%	.	?	2%	9.3µM*
COC(=O)c1cccc(-n2c(CCC(=O)O)ccc2-c2cccs2)c1	-1%	-21%	-2%	-8%	3.5µM*	25%
COc1ccc2nc(C)cc(Nc3ccc(N4CCOCC4)cc3)c2c1	0%	-7%	2.9µM*	?	-23%	3%
